Inconclusive results are not listed. A call without a number means that no potency is given here. Active and inactive are the calls of the source. Calls follow the shape of the dose curve; as a rule, active = well fitted cell-killing curve with a large enough effect in the repeat runs; inconclusive = weak or mixed curves, or effect the other way; inactive = flat fitted curve, though single readings scatter.

One experiment can be described thus: qHTS assay to identify small molecule agonists of the androgen receptor (AR) signaling pathway in the presence of an antagonist - cell viability counter screen (AID 1259379).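 Also: MDA-kb2 human breast cancer cells carrying an MMTV luciferase reporter; nearly all actives have a fitted effect of over 25% in size.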 The conditions noted are these: MDA-kb2 viability, CellTiter-Fluor, 16 h; series mostly up to 92.4 µM. Summed up: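 Cytotoxicity counter-screen run in the same wells as the nilutamide-challenged (3.0 µM final) AR agonist assay in MDA-kb2 cells. Compounds tested at 15 concentrations for 16 h, 37 °C without CO2; CellTiter-Fluor fluorescence read.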
For the compound `CCCCCCCCCCCCCCCC(=O)OC`, the activity change, negative = cytotoxicity is 0.0056% [at 19 µM] (inactive).
Take `C=C(C)C(=O)OCCOC1CC2CC1C1C=CCC21` (stereo not given): the result was inactive.
Same read-out and setting: to `C=COCCCCO` belongs “inactive”; to `COC(=O)c1cc(Cl)c(NC(C)=O)cc1OC`, “inactive”.
Same read-out and setting: to `CCO[Si](CC(C)C)(OCC)OCC` belongs “inactive”.
Still for that read-out and setting: to `CC[N+](C)(CC)CC` belongs “inactive”; to `BrCCOc1ccccc1`, “inactive”; to `CCCCC(CC)COC(=O)CC#N` (stereo not given), “inactive”.
As for `O=S(=O)(O)c1cc(I)c(O)c2ncccc12`, the result was inactive.
The same measure, in the same setting: to `CCC(C)c1nccnc1OC` (stereo not given) belongs “inactive”.
Still for that read-out and setting: for `CCCCC(O)/C=C(C)/C=C/C=C/C(=O)N1CCCC1=O` (stereo not given) the value was “inactive”; for `Clc1cc(Cl)c(Cl)c(Cl)c1Cl`, “inactive”.
Same read-out and setting: to `CC(C)OCCO` belongs “inactive”.
With `O=Cc1ccccc1S(=O)(=O)O`, the outcome was inactive.
Consider `O=c1[nH]c(=O)c2cn[nH]c2[nH]1`, for which the outcome was inactive.
For `CC(C)(C)c1ccc(C(=O)CCCCl)cc1`, the result was inactive.
Still for that read-out and setting: to `CC(C)(C)NCC(O)COc1cccc2c1CCC(=O)N2` (stereo not given) belongs “inactive”; to `C=CCON/C(CCC)=C1\C(=O)CC(C)(C)C(C(=O)OC)=C1O`, “inactive”.
In the case of `C/C=C/C(=O)CCCC`, the result was inactive.
On to `CN1CCN(C(=O)C2CCCCC2)CC1`, for which the result was inactive.
Take `COc1cc2nc(N3CCN(C(=O)C4CCCO4)CC3)nc(N)c2cc1OC` (stereo not given): the result was inactive.
Same read-out and setting: for `CC(=O)SCC(CC(=O)c1ccc(C)cc1)C(=O)O` (stereo not given) the value was “inactive”; for `CCc1ncc(C)[nH]1`, “inactive”; for `CCN1CCN(C(=O)N[C@@H](C(=O)N[C@@H]2C(=O)N3[C@@H]2SC(C)(C)[C@H]3C(=O)O)c2ccccc2)C(=O)C1=O`, “inactive”.

A short description of a further experiment: qHTS assay to identify small molecule agonists of the estrogen receptor beta (ER-beta) signaling pathway - cell viability counter screen (AID 1259380). Also: nearly all actives have a fitted effect of over 30% in size. The settings on record: ER-beta-bla HEK293T viability, CellTiter-Glo luminescence, 16 h; series mostly up to 92.4 µM. The method in brief: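 Cell viability counter screen: CellTiter-Glo luminescence (30 min, room temperature) measured in the same wells as the beta-lactamase readout, after 16 hr compound exposure at 37C of ER-beta-bla HEK293T cells in 2% charcoal-stripped FBS medium.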
Turning to `N[C@H]1C(O)O[C@H](CO)[C@@H](O)[C@@H]1O` (stereo not given in full), the Potency result is “inactive”.
The same measure, in the same setting: to `COC(=O)c1ccc(C(=O)O)cc1` belongs “inactive”.
For the compound `COC(=O)c1cc(Cl)c(NC(C)=O)cc1OC`, the Potency result was “inactive”.
Same read-out and setting: for `COC(=O)/C=C(\C)CCC=C(C)C` the value was “inactive”; for `CC(C)C(C)C`, “inactive”; for `CC1(C)S[C@@H]2[C@H](NC(=O)Cc3ccccc3)C(=O)N2[C@H]1C(=O)O` (tested in a mixture with another compound), “inactive”.
The same measure, in the same setting: to `CCOC(=O)CN1CCCC1=O` belongs “inactive”.
The same measure, in the same setting: for `Cc1ccc2cccnc2c1` the value was “inactive”.
As to `CCCCCCCCCCCCCCCCN(C)C`, the activity change, negative = cytotoxicity is 3.62% [at 8.39 µM] (inactive).
In the case of `COc1ccc(Cl)cc1C`, the Potency result is “inactive”.
For `O=Cc1ccccc1S(=O)(=O)O`, the Potency result is “inactive”.
Same read-out and setting: for `O=c1[nH]c(=O)c2cn[nH]c2[nH]1` the value was “inactive”; for `CC(C)(C)c1ccc(C(=O)CCCCl)cc1`, “inactive”; for `O=C(O)Cc1c(Cl)ccc(Cl)c1Cl`, “inactive”.
Take `CC(C)(C)NCC(O)COc1cccc2c1CCC(=O)N2` (stereo not given): the Potency result is “inactive”.
On the same count and under the same terms, to `CCC(C)(C)C` belongs “inactive”; to `C=CCON/C(CCC)=C1\C(=O)CC(C)(C)C(C(=O)OC)=C1O`, “inactive”; to `CCCOc1ccc(C(=O)OCCN(CC)CC)cc1N`, “inactive”.
On the same count and under the same terms, to `Cc1nnc(C(=O)NC(C)(C)c2nc(C(=O)NCc3ccc(F)cc3)c(O)c(=O)n2C)o1` belongs “inactive”; to `COc1cc2nc(N3CCN(C(=O)C4CCCO4)CC3)nc(N)c2cc1OC` (stereo not given), “inactive”; to `CCN(CC)CC(=O)Oc1ccc(NC(C)=O)cc1`, “inactive”.

(Values after PubChem BioAssay (Tox21).)
